Experimental data reported in PubChem BioAssay (NCI).
Where “and” joins values, the source holds several entries; their conditions need not be identical. Equal values may be shown once. This is part of a sample that, as a whole, favours compounds with a hit. Of some 83,000 tested, about 20% had one in any assay.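 How to read the values: 0–100, growth inhibition (40 = 60% inhibited); 0, no net growth; -100 to 0, cell death (-40 = 40% of starting cells died; -100 = all dead).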 Calls of active or inactive are those of the source. Rule for the calls: active = growth percent below 10; inactive = the rest.

Tests used:
Assay in all cases: NCI-60 one-dose screen, 48 h (100 = growth as untreated, 0 = no growth, -100 = all killed)
NCI-H23 lung = tested on: NCI-H23 lung
NCI-H226 lung = tested on: NCI-H226 lung
NCI-H322M lung = tested on: NCI-H322M lung
HOP-62 NSCLC = tested on: HOP-62 NSCLC
NCI-H460 lung = tested on: NCI-H460 lung
HOP-92 NSCLC = tested on: HOP-92 NSCLC
NCI-H522 lung = tested on: NCI-H522 lung
A549/ATCC NSCLC = tested on: A549/ATCC NSCLC
786-0 renal = tested on: 786-0 renal
COLO 205 colon = tested on: COLO 205 colon

Measured: growth

CCOc1ccc2cc(-c3nn(CC4CCNCC4)c4ncnc(N)c34)ccc2c1
inactive: NCI-H23 lung; 10 µM unless noted 77.5% and 55.6% | NCI-H226 lung; 10 µM unless noted 67.5% and 52.5% | NCI-H322M lung; 10 µM unless noted 91.6% and 75.4% | HOP-62 NSCLC; 10 µM unless noted 83.2% and 64.9% | NCI-H460 lung; 10 µM unless noted 96.7% and 49.7% | HOP-92 NSCLC; 10 µM unless noted 72.5% and 26.5% | NCI-H522 lung; 10 µM unless noted 86.5% and 81.4% | A549/ATCC NSCLC; 10 µM unless noted 85% and 59% | 786-0 renal; 10 µM unless noted 91.4% and 36% | COLO 205 colon; 10 µM unless noted 93% and 15.3%

CCc1ccccc1-n1c(N)c(C#N)c(-c2ccc(OC)c(OC)c2)c(C#N)c1=O
inactive: NCI-H23 lung; 10 µM 105% | NCI-H23 lung; 100 µM 29.3% | NCI-H226 lung; 10 µM 109% | NCI-H322M lung; 10 µM 108% | NCI-H322M lung; 100 µM 39.5% | HOP-62 NSCLC; 10 µM 95.2% | NCI-H460 lung; 10 µM 121% | NCI-H460 lung; 100 µM 30.1% | HOP-92 NSCLC; 10 µM 126% | NCI-H522 lung; 10 µM 105% | A549/ATCC NSCLC; 10 µM 106% | A549/ATCC NSCLC; 100 µM 79.9% | 786-0 renal; 10 µM 107% | COLO 205 colon; 10 µM 138% | COLO 205 colon; 100 µM 115%
active: NCI-H226 lung; 100 µM 8% | HOP-62 NSCLC; 100 µM -28.6% | HOP-92 NSCLC; 100 µM -34.6% | NCI-H522 lung; 100 µM -8.58% | 786-0 renal; 100 µM -9.15%

CNC(=O)c1cc(Oc2ccc(CC(=O)Nc3cc(C(C)(C)C)nn3C)cc2)ccn1
inactive: NCI-H23 lung; 1 µM 50% | NCI-H23 lung; 10 µM 49% | NCI-H23 lung; 30 µM 48.9% | NCI-H226 lung; 10 µM 61.6% | NCI-H226 lung; 30 µM 49.4% | NCI-H322M lung; 1 µM 92.5% | NCI-H322M lung; 10 µM 93.4% | NCI-H322M lung; 30 µM 105% | HOP-62 NSCLC; 1 µM 55% | HOP-62 NSCLC; 10 µM 77.6% | HOP-62 NSCLC; 30 µM 75.1% | HOP-92 NSCLC; 1 µM 74.7% | HOP-92 NSCLC; 10 µM 93.5% | HOP-92 NSCLC; 30 µM 92.6% | NCI-H522 lung; 1 µM 74.3% | NCI-H522 lung; 10 µM 54.9% | NCI-H522 lung; 30 µM 71.7% | 786-0 renal; 1 µM 90.7% | 786-0 renal; 10 µM 100% | 786-0 renal; 30 µM 93.8% | COLO 205 colon; 10 µM 77.1% | COLO 205 colon; 30 µM 91.2%

O=C(c1ccc(Cl)cc1)C(NCCO)c1ccc(Cl)cc1 (configuration not stated)
inactive: NCI-H23 lung; 10 µM unless noted 90.7% and 90.4% | NCI-H226 lung; 10 µM unless noted 93.2% and 106% | NCI-H322M lung; 10 µM unless noted 86.4% and 93.6% | HOP-62 NSCLC; 10 µM unless noted 87.5% | NCI-H460 lung; 10 µM unless noted 100% and 114% | HOP-92 NSCLC; 10 µM unless noted 72.9% and 89.4% | NCI-H522 lung; 10 µM unless noted 92.8% and 89.3% | A549/ATCC NSCLC; 10 µM unless noted 96.8% and 93.8% | 786-0 renal; 10 µM unless noted 97.8% and 93.3% | COLO 205 colon; 10 µM unless noted 112% and 122%

Cn1cc(-c2cc3c(Nc4ccc(CC(=O)Nc5cc(C(C)(C)C)on5)cc4)ncnc3[nH]2)cn1
active: NCI-H23 lung; 10 µM unless noted -34% and -14% | NCI-H226 lung; 10 µM unless noted -2.21% and -21.5% | NCI-H322M lung; 10 µM unless noted -15.1% and -11.4% | HOP-62 NSCLC; 10 µM unless noted -11.3% and -15.3% | NCI-H460 lung; 10 µM unless noted -4.56% and 3.41% | HOP-92 NSCLC; 10 µM unless noted 5.01% and -5.97% | NCI-H522 lung; 10 µM unless noted -35.7% and -46.8% | A549/ATCC NSCLC; 10 µM unless noted 4.17% and 8.31% | 786-0 renal; 10 µM unless noted 5.07% and 3.24% | COLO 205 colon; 10 µM unless noted -36.6% and -33.4%
